Bioassay records (PubChem BioAssay)
ANO1 activ = activators or potentiators of mouse TMEM16A chloride channel; Q8BHY3; B-score at 10 µM; actives 0.3% (n = 340,000); HEK293 TMEM16A/YFP-H148Q/I152L, iodide quench fluorescence; hits give low values;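 active = fluorescence-ratio B-score plate-corrected deviation score at least 3 library SD below zero, with starting fluorescence score within 5 deviations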;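 note: channel opened by trigger with iodide after compound preincubation; score built on the fluorescence ratio of max minus min over baseline; more negative score means more quench and so TMEM16A activation or potentiation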
CHT block = inhibits the human high affinity choline transporter | actives 0.86% (n = 310,000) | CHT-expressing cells, membrane potential dye, choline response; hits give low values | B-score at 10 µM | Q9GZV3;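 active = B-score over 3 SD under the library average, and starting fluorescence ratio not unusually high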;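 note: choline stimulus applied at its EC90 after an EC20 pre-addition; B-score computed on integrated fluorescence ratio after choline addition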
Target sequence (Q9GZV3 whole entry, looked up): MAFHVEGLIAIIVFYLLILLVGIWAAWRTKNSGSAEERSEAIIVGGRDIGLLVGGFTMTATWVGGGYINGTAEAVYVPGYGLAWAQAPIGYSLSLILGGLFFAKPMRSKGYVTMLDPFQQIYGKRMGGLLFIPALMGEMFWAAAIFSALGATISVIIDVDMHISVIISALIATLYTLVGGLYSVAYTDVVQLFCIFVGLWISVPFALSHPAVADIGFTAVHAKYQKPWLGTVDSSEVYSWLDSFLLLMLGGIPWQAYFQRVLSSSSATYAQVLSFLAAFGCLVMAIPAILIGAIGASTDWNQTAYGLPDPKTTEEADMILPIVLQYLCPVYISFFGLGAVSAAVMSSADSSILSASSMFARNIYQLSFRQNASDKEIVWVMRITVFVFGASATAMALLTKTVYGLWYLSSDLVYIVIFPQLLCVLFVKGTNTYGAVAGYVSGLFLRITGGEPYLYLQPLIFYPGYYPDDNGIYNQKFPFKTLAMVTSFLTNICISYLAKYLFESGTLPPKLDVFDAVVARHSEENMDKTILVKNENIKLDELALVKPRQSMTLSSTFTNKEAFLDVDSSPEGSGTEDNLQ
TMEM16A inh = inhibitors of mouse TMEM16A calcium-activated chloride channel. Q8BHY3. HEK293 TMEM16A/YFP iodide influx fluorescence, ionomycin. normalized B-score (activity score, 25-100; higher = stronger inhibition) at 10 µM. actives 1.2% (n = 310,000);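 active = ratio plate-corrected score three or more library SD toward inhibition, starting fluorescence score within five deviations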;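 note: score derived from kinetic fluorescence span divided by baseline fluorescence per well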
CHT allo act = allosterically activates the human high affinity choline transporter. Q9GZV3. CHT-expressing cells, membrane potential dye, choline EC20; hits give high values; LV-AA mutant CHT in HEK293 cells. B-score at 10 µM. actives 0.49% (n = 310,000). AID 488977;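 active = initial fluorescence not abnormally high and integrated response B-score, plate-corrected, over 3 SD above library mean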
CHT inh conf = confirmation of human choline transporter CHT inhibitors | CHT activity remaining % of control (hits give low values), % at 10 µM | shares compounds with CHT block | actives 70% (n = 2,400) | CHT-expressing cells, choline membrane potential dye; LV-to-AA substituted CHT, HEK293 cells;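 active = choline transporter activity left, mean of duplicates at 10 µM, below buffer-only control mean minus 3 SD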;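 note: depolarization triggered by choline at its EC90 following an EC20 pre-addition; 0% = hemicholinium-3 full block and 100% = buffer-only control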
HEK293 MPD ctr = counter-screen for CHT inhibitors: effect in parental HEK293 cells; membrane potential dye, choline response; active = decrease or increase beyond buffer ±3SD; actives 4% (n = 2,400); shares compounds with CHT block; membrane potential ratio readout (active if shifted either direction beyond buffer ±3SD; no single direction) at 10 µM;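 note: parental cells lack the transporter so any hit is non-specific; ratio is peak minus trough fluorescence over baseline after EC90 choline challenge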
An asterisk follows results filed as active; i = inactive; nt = not tested or not shown. In the library only some 2.3% were active in any assay of this set; here they are far more common.

SMILES	ANO1 activ	CHT block	TMEM16A inh	CHT allo act	CHT inh conf	HEK293 MPD ctr
COc1ccc(S(=O)(=O)N(CCC(N)=O)Cc2ccco2)cc1OC	i	i	i	i	nt	nt
CSc1ccc(-c2sc(Nc3cccc4ccccc34)n[n+]2-c2ccccc2)cc1	i	i	i	i	nt	nt
COc1cccc(CN(C)C(=O)c2cc(-c3ccc(OC)c(OC)c3)nc3ccccc23)c1	i	i	i	i	nt	nt
Cc1ccccc1NC(=O)c1ccc(C)c(S(=O)(=O)NCc2cccnc2)c1	i	-7.2*	i	i	27.0%*	i
COc1ccc(C(=O)N[C@H]2CCCCNC2=O)cc1OC1CCN(C(C)C)CC1	i	-9.24*	i	i	34.1%*	i
O=C1NC(=Nc2ccccc2Cl)S/C1=C\c1cccc([N+](=O)[O-])c1O	i	-5.03*	25*	i	38.5%*	i
Cc1ccccc1CSc1nnc(NC(=O)C2COc3ccccc3O2)s1 (configuration not stated)	i	i	i	i	nt	nt
CCn1cc(C(=O)N2CCCCC2)c(=O)c2cc(S(=O)(=O)N3CCC(C)CC3)ccc21	i	-6.17*	i	i	33.7%*	i
CC1CCN(S(=O)(=O)c2ccc3c(ccn3CCC(=O)NC(C)C)c2)CC1	i	i	i	i	nt	nt
CC(=O)Oc1ccc2nc(-c3ccco3)oc(=O)c2c1	i	-10.3*	i	i	i	i
Cc1cccc(C(=O)NC(=S)NNC(=O)c2cccs2)c1	i	-10.1*	i	i	35.6%*	i
Cc1oc(-c2ccccc2)cc1C(=O)NCc1ccncc1	i	i	i	i	nt	nt
CCCOc1ccc(C(=O)NNC(=S)NC(=O)c2ccccc2)cc1	i	-6.58*	100*	i	55.1%*	i
CCOC(=O)C1(Cc2ccccc2C)CCCN(C(=O)c2cc(C3CC3)[nH]n2)C1 (configuration not stated)	i	-6.27*	i	i	i	i
CC1CCN(S(=O)(=O)c2ccc3c(c2)c(=O)c(C(=O)NC2CCCC2)cn3C)CC1	i	-7.31*	i	i	52.0%*	i
CCN(CC)C(=O)C(C)OC(=O)COc1ccc(Cl)cc1C (configuration not stated)	i	i	i	i	i	i
COc1ccc(CN=C(Nc2ccccc2)SC2CC(=O)N(C)C2=O)cc1 (configuration not stated)	i	-5.55*	i	i	i	i
CCOC(=O)C1=C(C)N(CCCCCC(=O)O)C(=O)NC1c1cccc([N+](=O)[O-])c1 (configuration not stated)	i	i	i	i	nt	nt
O=C(c1ccco1)N1CCN(C(=O)c2ccc(COc3ccc(Cl)cc3Cl)o2)CC1	i	-6.34*	i	i	i	i
CCCN(Cc1nnc(-c2cccs2)o1)C(=O)CN1C(=O)NC2(CCCCC2)C1=O	i	nt	nt	nt	nt	nt
CC1CCCCC1NC(=O)c1cccc(S(=O)(=O)N2CCN(C)CC2)c1 (configuration not stated)	i	-11.6*	i	i	2.1%*	i
COCCN(Cc1ccc(F)cc1)C(=O)c1cc2ccccc2oc1=O	i	i	i	i	nt	nt
COCCOC(=O)c1[nH]c2c(c1C)C(=O)CC(c1ccc(N(C)C)cc1)C2 (configuration not stated)	i	i	i	i	nt	nt
Cc1cc(=O)[nH]c(SCC(=O)/C=C2\N(C)c3ccccc3C2(C)C)n1	i	-5.02*	i	i	69.1%*	i
COc1ccc(N(CC(=O)NC2CC3CCC2C3)S(=O)(=O)c2ccccc2)cc1Cl (configuration not stated)	i	i	i	i	nt	nt
SMILES	ANO1 activ	CHT block	TMEM16A inh	CHT allo act	CHT inh conf	HEK293 MPD ctr
Cc1ccc2c(c1)C1CN(C)CCC1N2C(=O)c1ccccc1NS(=O)(=O)c1cccc(C(F)(F)F)c1 (configuration not stated)	i	-6.92*	i	i	36.9%*	i
Cn1c2ccccc2c2cnn(CC(=O)NCCCN3CCN(c4ccccc4F)CC3)c(=O)c21	i	-5.49*	i	i	i	i
O=S(=O)(c1ccc2ccccc2c1)N1CCN(c2ccc(O)cc2)CC1	i	nt	nt	nt	nt	nt
Cc1ccc(S(=O)(=O)N2CCC(C(=O)OCC(=O)N(C)C3CCS(=O)(=O)C3)CC2)cc1C (configuration not stated)	i	i	i	i	nt	nt
COc1cc2c(cc1OC)C(c1c(Cl)cccc1Cl)NC(=O)C2 (configuration not stated)	i	-5.45*	i	i	i	i
Cc1ccccc1C(=O)N1CCC(C(=O)NC(C)c2ccc(-n3ccnc3)cc2)CC1 (configuration not stated)	i	i	i	i	nt	nt
O=[N+]([O-])c1ccc(S(=O)(=O)Nc2nc(-c3ccccc3)cs2)cc1	i	-5.6*	100*	i	58.2%*	i
O=C(Cn1ncc2c3ccccc3n(Cc3ccccc3)c2c1=O)NCCN1CCOCC1	i	-14.8*	i	i	6.6%*	i
Cc1cc(C)c2cc(C=O)c(Cl)nc2c1	i	-6.14*	i	i	i	i
C[C@@H]1CN([C@H](C)CO)C(=O)Cc2cc(NC(=O)Nc3ccccc3)ccc2O[C@@H]1CN(C)Cc1ccc2c(c1)OCO2	i	nt	nt	nt	nt	nt
O=C(NC1CCC(Oc2ccc(C(=O)O)cc2)CC1)NC12CC3CC(CC(C3)C1)C2 (configuration not stated)	i	nt	nt	nt	nt	nt
CCCCCCn1c(N(CC)CC)nc2c1c(=O)[nH]c(=O)n2C	i	-6.37*	i	i	i	i
CC12CCC(=O)C=C1CCC1C2CCC2(C)C1CC1C3C(=O)N(Cc4ccccc4)C(=O)C3CC(=O)C12 (configuration not stated)	i	nt	nt	nt	nt	nt
Cc1cccc(C)c1OCc1cc(C(=O)N2CCN(Cc3nccn3C)CC2)no1	i	i	i	i	nt	nt
Cn1c(N2CCOCC2)c(/C=N/OC(=O)c2ccc(F)cc2)c2ccccc21	i	-7.36*	i	i	44.4%*	i
Cc1ccc2c(c1)N(CCCC(=O)NCC1COc3ccccc3O1)C(=O)CO2 (configuration not stated)	i	-8.86*	i	i	20.6%*	i
CCc1cccc(C)c1Nc1nc2ccccc2n2cnnc12	i	i	i	i	nt	nt
CCCOc1ccc(Br)cc1CSC(=N)N	i	-6.07*	25*	i	33.0%*	i
CCCc1cc(NCCN(C)C)n2c(nc3ccccc32)c1C#N	i	-6.06*	i	i	50.8%*	i
CCCn1c2ccccc2c2cnn(CC(=O)OC)c(=O)c21	i	-5.83*	i	i	23.5%*	i
Cc1cc(C)c(C(=O)CC(=O)c2cccnc2)c(C)c1	i	nt	nt	nt	nt	nt
